This is part of a sample that, as a whole, favours compounds with a hit. Of some 79,000 tested, about 15% had one in any assay. Values without a mark were called inactive. Activity calls are given as the source filed them. No stated cut-off is given here; in the data, active means growth inhibition above about 70%; inactive means the rest.
Columns and labels:
[1] = NCI Yeast Anticancer Drug Screen. Data for the rad50 strain (AID 155);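 further: 0% = growth of vehicle-only cultures of the same strain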; conditions: S. cerevisiae rad50 strain growth inhibition, active compounds read high
Method in brief: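 DNA repair mutant yeast, compound exposure, growth read-out; inhibition is taken relative to vehicle.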

[2] = NCI Yeast Anticancer Drug Screen. Data for the mec2-1 strain (AID 157); conditions: S. cerevisiae mec2-1 strain, active compounds read high
Method in brief: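 Compounds were applied to mec2-1 yeast cells. Their growth was then compared with that of vehicle-treated cultures to give growth inhibition.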

[3] = NCI Yeast Anticancer Drug Screen. Data for the sgs1 mgt1 strain (AID 161);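 further: 0% = growth of cultures given vehicle only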; conditions: S. cerevisiae sgs1 mgt1 strain, active compounds read high
Method in brief: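 Compounds are added to genetically altered yeast, and growth is compared with cultures given vehicle alone to give percent inhibition.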

[4] = NCI Yeast Anticancer Drug Screen. Data for the cln2 rad14 strain (AID 165);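 further: 0% = growth equal to vehicle treated cultures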; conditions: S. cerevisiae cln2 rad14 strain, active compounds read high
Method in brief: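 Strain: cln2 rad14 yeast, altered in cell cycle control and DNA damage repair. Read-out: growth inhibition vs vehicle.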

[5] = NCI Yeast Anticancer Drug Screen. Data for the bub3 strain (AID 167); conditions: S. cerevisiae bub3 mutant strain, active compounds read high
Method in brief: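 In this screen, a yeast mutant lacking normal mitotic checkpoint function is challenged with compound. Relative growth versus vehicle gives the inhibition value.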

[6] = NCI Yeast Anticancer Drug Screen. Data for the mlh1 rad18 strain (AID 175); conditions: S. cerevisiae mlh1 rad18 strain growth inhibition, active compounds read high
Method in brief: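 A repair-deficient yeast strain is exposed to test compound, and growth is scored relative to vehicle-treated controls.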

[7] = at 5.0 µM (retest, dose inferred, filed as 0.5)
[8] = at 50.0 µM (retest, dose inferred, filed as 5.0)

Structure (SMILES)	growth inhibition [1, 7]	growth inhibition [1, 8]	growth inhibition ([1]; at 50.0 µM)	growth inhibition [2, 7]	growth inhibition [2, 8]	growth inhibition ([2]; at 50.0 µM)	growth inhibition [3, 7]	growth inhibition [3, 8]	growth inhibition ([3]; at 50.0 µM)	growth inhibition [4, 7]	growth inhibition [4, 8]	growth inhibition ([4]; at 50.0 µM)	growth inhibition [5, 7]	growth inhibition [5, 8]	growth inhibition ([5]; at 50.0 µM)	growth inhibition [6, 7]	growth inhibition [6, 8]	growth inhibition ([6]; at 50.0 µM)
CC1(C)CCC[C@@]2(C)C1CC[C@@]1(CO1)[C@@H]2/C=C\C(C=O)CC=O (stereo not given in full)	60%	99% (active)	92.9% (active)	36%	100% (active)	94.2% (active)	59%	100% (active)	94.5% (active)	70% (active)	100% (active)	92.7% (active)	79% (active)	100% (active)	93.3% (active)	87% (active)	99% (active)	-27.4%
Cc1ccc(S(=O)(=O)CC(=O)CC(=O)C(=O)Nc2cc(C)ccc2C)cc1	-1%	4%	34.2%	-2%	-8%	9.95%	-2%	0%	17.9%	-3%	-1%	1.85%	-2%	-2%	-0.55%	-2%	-2%	12.6%
CCc1cc(-c2ccco2)c(C#N)c(=S)n1C1OC(COC(C)=O)C(OC(C)=O)C(OC(C)=O)C1OC(C)=O (stereo not given)	-2%	-6%	3.05%	-15%	-7%	8.2%	-1%	6%	-19.4%	4%	22%	8.6%	7%	21%	-0.25%	-14%	5%	34.1%
O=c1cc(/C=C/c2ccccc2)cccc1O	79% (active)	97% (active)	97.8% (active)	90% (active)	96% (active)	98.2% (active)	84% (active)	99% (active)	98.5% (active)	56%	98% (active)	96.9% (active)	97% (active)	93% (active)	97.5% (active)	58%	98% (active)	97.9% (active)
CCOC(=O)C1CSC(c2c(CO)cnc(C)c2O)N1 (stereo not given)	-1%	5%	47.6%	-8%	-3%	0.75%	-3%	2%	9.55%	4%	7%	-4.1%	2%	14%	10.8%	2%	5%	18.1%

— PubChem BioAssay (NCI)
